PubChem BioAssay (NCATS)
Records with an inconclusive call do not appear. Entries that show only a call come without a potency. Values without a mark were called inactive. The source made the active and inactive calls. Unless noted, the call rests on the fitted dose curve; in most records, active means well fitted curve in the direction sought with a large enough effect; inconclusive means small, poorly fitted or top-dose-only effect, or another doubt; inactive means no such curve, though single readings can be large; an effect the other way counts as inactive or inconclusive.

What was measured:
[1] = NS1 protein of Zika virus - qHTS assay to identify small molecule inhibitors in human HEK 293 cells (AID 1347053); further: nearly all actives have a fitted effect of over 55% in size; further: potency means the concentration at half of the fitted maximal effect
Outline: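 TR-FRET signal from two anti-ZIKV NS1 antibodies quantified NS1 in HEK 293 cells 24 h after MR766 infection at MOI = 0.5; compounds were added 1 h before virus. Uninfected cells and infected cells defined the NS1 normalization range.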

[2] = qHTS for Inhibitors of the Functional Ribonucleoprotein Complex (vRNP) of Lassa (LASV) Arenavirus: LASV Primary Screen - GLuc reporter signal (AID 1347082; calls by dose curve; tested in HEK293 reporter line; further: series mostly up to about 57 µM; nearly all actives have a fitted effect of over 60% in size)
[3] = qHTS for Inhibitors of the Functional Ribonucleoprotein Complex (vRNP) of Lassa (LASV) Arenavirus: Viability assay - alamar blue signal for LASV Primary Screen (AID 1347083; calls by dose curve; tested in HEK293 reporter line; further: series mostly up to about 57 µM; nearly all actives have a fitted effect of over 80% in size)
[4] = qHTS of pediatric cancer cell lines to identify multiple opportunities for drug repurposing: Primary screen for SJ-GBM2 cells (AID 1347091); further: potency means the concentration at half of the fitted maximal effect
Outline: (§1)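 Eight- or eleven-point concentration series, 48 h treatment at 37 degrees C in growth media; readout CellTiter-Glo luminescence. Potency and efficacy were taken from the concentration-response curves.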

[5] = qHTS of pediatric cancer cell lines to identify multiple opportunities for drug repurposing: Primary screen for DAOY cells (AID 1347090); further: nearly all actives have a fitted effect of over 55% in size; further: potency means the concentration at half of the fitted maximal effect
Outline: as §1

[6] = qHTS of pediatric cancer cell lines to identify multiple opportunities for drug repurposing: Primary screen for SK-N-MC cells (AID 1347093); further: potency means the concentration at half of the fitted maximal effect
Outline: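 Metabolically active cells were quantified by ATP-dependent luminescence (CellTiter-Glo, 15 min at room temperature) following 48 h treatment. Cells had been plated at 500-1,000 per well and settled for 5 h beforehand.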

[7] = qHTS of pediatric cancer cell lines to identify multiple opportunities for drug repurposing: Primary screen for BT-37 cells (AID 1347094); further: potency means the concentration at half of the fitted maximal effect
Outline: (§2)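 Luminescence from CellTiter-Glo served as readout of metabolically active cells after 48 h compound exposure. Titrations: MIPE 11-point, from 0.78 nM; NPC 8-point, from 0.59 nM (final). Concentration-response curves came straight from the primary screen.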

[8] = qHTS of pediatric cancer cell lines to identify multiple opportunities for drug repurposing: Primary screen for U-2 OS cells (AID 1347096); further: nearly all actives have a fitted effect of over 50% in size
Outline: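 Cells (500-1,000/well) in growth media were settled 5 h at 37 degrees C, then given compounds for 48 h. Viability was read as CellTiter-Glo luminescence. Primary runs used MIPE at 11 points (0.78 nM-46 µM) and NPC at 8 points (0.59 nM-46 µM); follow-ups used 11 points.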

[9] = qHTS of pediatric cancer cell lines to identify multiple opportunities for drug repurposing: Primary screen for Saos-2 cells (AID 1347097); further: nearly all actives have a fitted effect of over 40% in size; further: potency means the concentration at half of the fitted maximal effect
Outline: as §2

[10] = qHTS of pediatric cancer cell lines to identify multiple opportunities for drug repurposing: Primary screen for TC32 cells (AID 1347089); further: nearly all actives have a fitted effect of over 60% in size; further: potency means the concentration at half of the fitted maximal effect
Outline: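 Luminescent CellTiter-Glo read-out of metabolically active TC32 cells after 48 h compound exposure. Primary: MIPE 11-point, 0.78 nM–46 µM; NPC 8-point, 0.59 nM–46 µM. Confirmatory: 11-point dilutions.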

[11] = qHTS of pediatric cancer cell lines to identify multiple opportunities for drug repurposing: Primary screen for A673 cells (AID 1347092); further: nearly all actives have a fitted effect of over 45% in size; further: potency means the concentration at half of the fitted maximal effect
Outline: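 A673 cells (500-1,000 cells/well in growth media) were pre-incubated 5 h at 37 degrees C, then exposed to compounds for 48 h. Viability was read as CellTiter-Glo luminescence; concentration-response curves came directly from the primary screen.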

[12] = qHTS for Inhibitors of the Functional Ribonucleoprotein Complex (vRNP) of Lymphocytic Choriomeningitis Arenaviruses (LCMV): Viability assay - alamar blue signal for LCMV Primary Screen (AID 1347085; calls by dose curve; tested in HEK293 reporter line; further: series mostly up to about 57 µM; nearly all actives have a fitted effect of over 80% in size)
[13] = biological target: Nucleoprotein (Lymphocytic choriomeningitis virus (strain Armstrong)) (UniProt P09992); experiment: qHTS for Inhibitors of the Functional Ribonucleoprotein Complex (vRNP) of Lymphocytic Choriomeningitis Arenaviruses (LCMV): LCMV Primary Screen - GLuc reporter signal (AID 1347086; calls by dose curve; further: series mostly up to about 57 µM; nearly all actives have a fitted effect of over 70% in size)
Sequence of Nucleoprotein (Lymphocytic choriomeningitis virus (strain Armstrong)) (P09992 whole entry, looked up): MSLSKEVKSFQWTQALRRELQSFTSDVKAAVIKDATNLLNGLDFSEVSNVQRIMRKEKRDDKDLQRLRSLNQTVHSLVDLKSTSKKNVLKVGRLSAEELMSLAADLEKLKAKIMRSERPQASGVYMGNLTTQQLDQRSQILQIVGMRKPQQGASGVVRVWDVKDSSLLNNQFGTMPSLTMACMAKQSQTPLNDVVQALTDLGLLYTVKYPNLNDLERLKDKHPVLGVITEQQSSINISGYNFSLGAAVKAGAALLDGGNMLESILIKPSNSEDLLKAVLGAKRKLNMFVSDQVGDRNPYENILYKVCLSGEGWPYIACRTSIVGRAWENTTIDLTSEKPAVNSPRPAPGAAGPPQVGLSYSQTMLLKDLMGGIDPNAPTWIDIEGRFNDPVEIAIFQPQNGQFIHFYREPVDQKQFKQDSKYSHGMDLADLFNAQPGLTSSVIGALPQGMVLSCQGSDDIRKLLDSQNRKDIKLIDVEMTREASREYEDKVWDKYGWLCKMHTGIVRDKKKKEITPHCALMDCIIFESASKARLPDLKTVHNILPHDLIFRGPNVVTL

[14] = qHTS of pediatric cancer cell lines to identify multiple opportunities for drug repurposing: Primary screen for NB-EBc1 cells (AID 1347095); further: potency means the concentration at half of the fitted maximal effect
Outline: as §2

Compound | Potency [1] | Potency [2] | Potency [3] | Potency [4] | Potency [5] | Potency [6] | Potency [7] | Potency [8] | Potency [9] | Potency [10] | Potency [11] | Potency [12] | Potency [13] | Potency [14]
Cc1nnc2n1-c1sc(CCc3ccc(CC(C)C)cc3)cc1C(c1ccccc1Cl)=NC2C (centres undefined) | inactive | inactive | inactive | 26.6 µM (active) |  |  |  |  |  |  |  |  |  | 
COc1ccc2c(C(=O)c3ccc(Cl)cc3)c(C)n(CC(=O)O)c2c1 | inactive |  |  | inactive | 21.1 µM (active) | 8.41 µM (active) | inactive | inactive | inactive |  |  |  |  | 
CC[n+]1c(-c2ccccc2)c2cc(N)ccc2c2ccc(N)cc21 | inactive |  |  | 2.66 µM (active) | 0.841 µM (active) | 2.11 µM (active) | 2.46 µM (active) |  | 13.3 µM (active) | 8.36 µM (active) | 3.35 µM (active) |  |  | 
C[C@H](N)[C@H](O)c1ccc(O)c(O)c1 | inactive | inactive |  | inactive |  |  | inactive | inactive |  |  |  |  |  | 
NC1(c2ccccc2)CCCCC1 | inactive | inactive | inactive | inactive |  |  | inactive | inactive | inactive |  | 30.3 µM (active) | inactive | inactive | 
N#Cc1nn(-c2c(Cl)cc(C(F)(F)F)cc2Cl)c(N)c1S(=O)C(F)(F)F (centres undefined) | inactive |  |  |  |  |  | inactive | inactive |  | inactive | inactive |  |  | 
CCCCCCCCC(=O)NCc1ccc(O)c(OC)c1 | inactive | inactive | inactive | 0.001 µM (active) |  | 0.001 µM (active) | 0.001 µM (active) | inactive |  |  |  | inactive | inactive | 0.001 µM (active)
CN1C(=O)CN=C(c2ccccc2)c2cc([N+](=O)[O-])ccc21 | inactive | inactive | inactive | inactive |  |  | inactive | inactive | inactive |  | inactive | inactive | inactive | inactive
CC[C@H](O)C(C[C@H](C)N(C)C)(c1ccccc1)c1ccccc1 | inactive |  |  | inactive |  | 62.3 µM (active) | inactive | inactive | inactive | inactive |  |  |  | 
COc1cc(C[C@@H](C)N)c(OC)cc1C | inactive | inactive | inactive | inactive |  | inactive |  | inactive | inactive |  |  | inactive | inactive | 
CC(C(O)c1ccccc1)N(C)C/C=C/c1ccccc1 (centres undefined) | inactive | inactive | inactive | inactive |  | inactive | inactive | inactive | inactive |  |  | inactive | inactive | inactive
O=C(O)C(Cc1cc(I)c(O)c(I)c1)c1ccccc1 (centres undefined) |  | inactive |  |  |  |  |  |  |  |  |  |  |  | 
CC#C[C@]1(O)CC[C@H]2[C@@H]3C[C@H](C)C4=CC(=O)CC[C@]4(C)[C@H]3CC[C@@]21C | inactive | inactive | inactive |  |  | 23.7 µM (active) |  | inactive | inactive |  |  | inactive | inactive | 
Oc1ccc2[nH]cc(CCCCN3CC=C(c4ccccc4)CC3)c2c1 | inactive | inactive | inactive |  |  |  |  | inactive | inactive |  |  | inactive | inactive | 
C[C@]12Cc3nonc3C[C@@H]1CC[C@@H]1[C@@H]2CC[C@@]2(C)[C@H]1CC[C@]2(C)O | inactive | inactive |  |  | inactive |  |  | inactive |  | inactive |  | inactive | inactive | 
CC[C@]1(O)CC[C@H]2[C@@H]3CCC4=CCCC[C@@H]4[C@H]3CC[C@@]21C | inactive | inactive |  |  |  |  | inactive | inactive |  |  |  |  | inactive | 
CCC(=O)C(CCN(C)C)(c1ccccc1)c1ccccc1 | inactive | inactive | inactive | inactive |  | inactive | inactive | inactive | inactive | inactive | inactive |  |  | 
CCC1(c2cccc(O)c2)CCCCN(C)C1 (centres undefined) | inactive | inactive | inactive | inactive |  | inactive | inactive | inactive |  |  | inactive | inactive | inactive | 

Compound | Potency [1] | Potency [2] | Potency [3] | Potency [4] | Potency [5] | Potency [6] | Potency [7] | Potency [8] | Potency [9] | Potency [10] | Potency [11] | Potency [12] | Potency [13] | Potency [14]
CCCN(CCC)CCc1c[nH]c2ccccc12 | inactive | inactive | inactive | inactive |  |  | inactive | inactive |  |  |  | inactive | inactive | inactive
COCC(=O)N(c1c(C)cccc1C)C(C)C(=O)OC (centres undefined) | inactive | inactive | inactive | inactive |  | inactive | inactive | inactive | inactive |  |  | inactive | inactive | inactive
COc1cc(CC(C)N)c(OC)cc1Br (centres undefined) | inactive | inactive |  | inactive | inactive | 44.9 µM (active) |  | inactive | 35.7 µM (active) |  |  |  | inactive | 
CC(C)C(Br)C(=O)NC(N)=O (centres undefined) | inactive | inactive | inactive | inactive |  | inactive | inactive | inactive | inactive |  | inactive | inactive | inactive | inactive
CC(C)(C)OC(=O)c1ncn2c1[C@@H]1CCCN1C(=O)c1c(Br)cccc1-2 | inactive | inactive | inactive | inactive | inactive | inactive | inactive | inactive | inactive |  | inactive | inactive |  | inactive
Clc1ccc(CSC(Cn2ccnc2)c2ccc(Cl)cc2Cl)cc1 (centres undefined) | inactive |  |  |  |  | 33.5 µM (active) |  |  |  |  | 26.6 µM (active) | inactive | inactive | 
CCO[C@H]1O[C@@H]2OC3(C)CC[C@H]4[C@H](C)CC[C@@H]([C@H]1C)[C@@]24OO3 | inactive | inactive |  | inactive |  | 4.73 µM (active) | inactive | inactive |  | inactive | inactive |  |  | 
CCC1(CC)C(=O)NC(=O)NC1=O | inactive | inactive | inactive | inactive |  |  | inactive | inactive |  |  | inactive | inactive | inactive | inactive
CC(CC(C#N)(c1ccccc1)c1ccccc1)N(C)C (centres undefined) | inactive | inactive | inactive |  | inactive |  |  | inactive |  |  | inactive | inactive | inactive | 
CN(C)CCc1c[nH]c2cccc(O)c12 | inactive | inactive | inactive | inactive |  |  | inactive | inactive | inactive |  |  | inactive | inactive | 
C[C@H](CN1CCOCC1)C(C(=O)N1CCCC1)(c1ccccc1)c1ccccc1 | inactive |  |  |  | inactive |  |  | inactive |  | inactive |  |  |  | inactive
CCN(CC)CCCC(C)Nc1c2ccc(Cl)cc2nc2ccc(OC)cc12 (centres undefined) |  | inactive |  |  |  |  |  |  |  |  |  |  |  | 
CN1CCCC(CC2c3ccccc3Sc3ccccc32)C1 (centres undefined) |  | inactive |  |  |  |  |  |  |  |  |  |  |  | 
CN(C)C(=O)Oc1cc(OC(=O)N(C)C)cc(C(O)CNC(C)(C)C)c1 (centres undefined) | inactive | inactive |  | inactive | inactive | inactive | inactive | inactive |  | inactive |  | inactive | inactive | inactive
c1ccc2c(c1)Sc1ccccc1N2CC1CN2CCC1CC2 (centres undefined) | 3.16 µM (active) | inactive |  | 23.7 µM (active) |  |  | 27.6 µM (active) |  | 26.6 µM (active) |  | 13.3 µM (active) |  |  | inactive
CCC(OC(C)=O)C(CC(C)NC)(c1ccccc1)c1ccccc1 (centres undefined) | inactive | inactive |  |  |  | 31 µM (active) | 35.9 µM (active) |  | 43.7 µM (active) |  | 27.6 µM (active) |  |  | inactive
CN(C)CCc1c[nH]c2ccccc12 | inactive | inactive | inactive | inactive |  | inactive | inactive | inactive | inactive |  | inactive | inactive | inactive | inactive
C#C[C@]1(O)CC[C@H]2[C@@H]3CCC4=CC(=O)CCC4=C3C=C[C@@]21CC | inactive | inactive | inactive | inactive |  |  |  | inactive | inactive |  |  | inactive | inactive | 
